From the supplement of paper PMC10849652
Of roughly 7,900 targets only a part is listed; those with a hit were picked by preference. About 0.6% of all pairs of compound and target were hits.

Compound: c1cn2cc(-c3ccc4cn[nH]c4c3)nc(Nc3ccc(N4CCOCC4)cc3)c2n1 [entospletinib]
Assay: log2 fold change, soluble protein after heating vs DMSO (PISA); higher = thermal stabilisation; K562 cells, 10 uM, 30 min; active = over 0.2 and 3.5 SD of the protein, either way, in both replicates (recomputed)
Method in brief: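 K562 cells (2×10^6 cells/mL) were treated with 10 μM compound for 30 min, and aliquots were heated for 3 min over 48°C-58°C. Pooled aliquots were extracted in PBS with 0.5% NP-40 at 4°C, and the supernatant after 21,000xg for 90 min was measured by TMTpro 16plex LC-MS/MS with channel sums equalised. Reported thermal stability, relative to control samples and from duplicates, is a log2 fold change.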

UniProt P55795, sequence (P55795 whole entry, looked up): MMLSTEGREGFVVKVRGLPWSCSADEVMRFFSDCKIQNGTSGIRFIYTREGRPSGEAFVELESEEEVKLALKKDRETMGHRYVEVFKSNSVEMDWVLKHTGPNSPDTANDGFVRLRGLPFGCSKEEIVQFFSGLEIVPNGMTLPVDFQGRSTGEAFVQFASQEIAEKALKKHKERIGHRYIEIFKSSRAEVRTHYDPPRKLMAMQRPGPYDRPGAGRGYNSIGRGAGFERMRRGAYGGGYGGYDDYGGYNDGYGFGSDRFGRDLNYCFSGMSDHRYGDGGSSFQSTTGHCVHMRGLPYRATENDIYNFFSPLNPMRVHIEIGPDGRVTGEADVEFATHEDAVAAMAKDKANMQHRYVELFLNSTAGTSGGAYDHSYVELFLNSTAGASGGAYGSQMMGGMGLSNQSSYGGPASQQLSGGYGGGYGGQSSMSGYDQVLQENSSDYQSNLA
UniProt P55084, sequence (P55084 whole entry, looked up): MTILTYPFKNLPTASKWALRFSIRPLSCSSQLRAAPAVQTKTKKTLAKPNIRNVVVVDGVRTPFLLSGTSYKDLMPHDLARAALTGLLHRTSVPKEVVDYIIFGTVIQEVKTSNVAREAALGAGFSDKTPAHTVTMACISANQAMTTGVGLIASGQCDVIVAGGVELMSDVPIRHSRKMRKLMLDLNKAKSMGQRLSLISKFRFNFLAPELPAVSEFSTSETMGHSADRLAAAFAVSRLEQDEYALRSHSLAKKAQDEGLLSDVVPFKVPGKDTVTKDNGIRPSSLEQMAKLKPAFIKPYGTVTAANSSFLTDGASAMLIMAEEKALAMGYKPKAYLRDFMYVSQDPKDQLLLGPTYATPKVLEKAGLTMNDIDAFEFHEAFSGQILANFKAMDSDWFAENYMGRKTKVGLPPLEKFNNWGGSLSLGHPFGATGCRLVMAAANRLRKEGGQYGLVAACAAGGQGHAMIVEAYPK
UniProt P40939, sequence (P40939 whole entry, looked up): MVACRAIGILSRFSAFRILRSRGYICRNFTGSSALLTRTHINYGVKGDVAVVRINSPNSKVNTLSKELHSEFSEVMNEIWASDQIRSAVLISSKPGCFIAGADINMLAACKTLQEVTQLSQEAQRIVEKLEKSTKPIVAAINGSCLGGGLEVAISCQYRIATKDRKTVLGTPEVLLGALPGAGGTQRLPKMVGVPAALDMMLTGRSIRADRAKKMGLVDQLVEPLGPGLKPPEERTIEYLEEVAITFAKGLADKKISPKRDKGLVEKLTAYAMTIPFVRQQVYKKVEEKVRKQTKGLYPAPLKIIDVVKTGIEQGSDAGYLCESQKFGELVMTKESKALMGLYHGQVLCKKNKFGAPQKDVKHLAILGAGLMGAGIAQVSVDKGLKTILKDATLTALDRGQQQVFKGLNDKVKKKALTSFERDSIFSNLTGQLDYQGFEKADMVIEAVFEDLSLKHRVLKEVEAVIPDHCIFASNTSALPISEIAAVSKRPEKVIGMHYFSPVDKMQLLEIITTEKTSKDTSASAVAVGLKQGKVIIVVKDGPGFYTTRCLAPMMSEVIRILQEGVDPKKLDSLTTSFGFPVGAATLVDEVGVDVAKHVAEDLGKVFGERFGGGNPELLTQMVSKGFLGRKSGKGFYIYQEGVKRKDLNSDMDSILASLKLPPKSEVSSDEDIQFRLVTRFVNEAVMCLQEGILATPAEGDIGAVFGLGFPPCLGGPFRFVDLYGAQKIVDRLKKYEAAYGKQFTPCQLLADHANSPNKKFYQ
UniProt P04066, sequence (P04066 whole entry, looked up): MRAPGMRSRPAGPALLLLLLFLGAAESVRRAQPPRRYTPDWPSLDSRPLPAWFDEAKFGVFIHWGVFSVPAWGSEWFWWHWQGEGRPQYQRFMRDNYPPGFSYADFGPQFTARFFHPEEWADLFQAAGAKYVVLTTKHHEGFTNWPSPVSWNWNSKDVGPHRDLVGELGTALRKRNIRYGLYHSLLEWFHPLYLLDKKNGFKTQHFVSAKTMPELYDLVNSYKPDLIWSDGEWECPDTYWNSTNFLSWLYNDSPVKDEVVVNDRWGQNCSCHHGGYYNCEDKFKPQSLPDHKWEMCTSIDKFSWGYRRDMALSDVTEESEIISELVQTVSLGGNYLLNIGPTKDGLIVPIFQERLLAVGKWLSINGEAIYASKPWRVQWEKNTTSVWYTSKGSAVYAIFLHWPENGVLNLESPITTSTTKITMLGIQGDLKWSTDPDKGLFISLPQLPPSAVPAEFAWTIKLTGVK
UniProt P69905, sequence (P69905 whole entry, looked up): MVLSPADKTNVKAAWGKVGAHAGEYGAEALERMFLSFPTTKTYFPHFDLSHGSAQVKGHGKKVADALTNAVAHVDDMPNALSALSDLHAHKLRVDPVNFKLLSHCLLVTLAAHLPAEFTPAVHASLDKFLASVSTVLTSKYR
UniProt Q13889, sequence (Q13889 whole entry, looked up): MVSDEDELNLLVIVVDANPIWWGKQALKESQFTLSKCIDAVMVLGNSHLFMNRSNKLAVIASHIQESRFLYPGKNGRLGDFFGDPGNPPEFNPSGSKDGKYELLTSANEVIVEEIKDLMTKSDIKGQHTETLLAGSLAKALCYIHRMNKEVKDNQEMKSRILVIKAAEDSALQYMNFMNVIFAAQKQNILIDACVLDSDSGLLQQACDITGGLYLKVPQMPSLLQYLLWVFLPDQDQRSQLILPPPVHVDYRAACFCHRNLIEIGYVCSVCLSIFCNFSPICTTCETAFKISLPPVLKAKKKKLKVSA
UniProt O76003, sequence (O76003 whole entry, looked up): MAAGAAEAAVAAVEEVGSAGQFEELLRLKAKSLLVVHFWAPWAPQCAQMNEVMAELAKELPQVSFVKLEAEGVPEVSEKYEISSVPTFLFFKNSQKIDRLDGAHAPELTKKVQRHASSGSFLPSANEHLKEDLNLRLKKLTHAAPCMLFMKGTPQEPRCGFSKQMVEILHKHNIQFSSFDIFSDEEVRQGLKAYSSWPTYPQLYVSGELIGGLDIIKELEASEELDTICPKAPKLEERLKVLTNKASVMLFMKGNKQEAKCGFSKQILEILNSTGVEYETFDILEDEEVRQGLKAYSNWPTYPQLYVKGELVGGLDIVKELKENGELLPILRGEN
UniProt O94925, sequence (O94925 whole entry, looked up): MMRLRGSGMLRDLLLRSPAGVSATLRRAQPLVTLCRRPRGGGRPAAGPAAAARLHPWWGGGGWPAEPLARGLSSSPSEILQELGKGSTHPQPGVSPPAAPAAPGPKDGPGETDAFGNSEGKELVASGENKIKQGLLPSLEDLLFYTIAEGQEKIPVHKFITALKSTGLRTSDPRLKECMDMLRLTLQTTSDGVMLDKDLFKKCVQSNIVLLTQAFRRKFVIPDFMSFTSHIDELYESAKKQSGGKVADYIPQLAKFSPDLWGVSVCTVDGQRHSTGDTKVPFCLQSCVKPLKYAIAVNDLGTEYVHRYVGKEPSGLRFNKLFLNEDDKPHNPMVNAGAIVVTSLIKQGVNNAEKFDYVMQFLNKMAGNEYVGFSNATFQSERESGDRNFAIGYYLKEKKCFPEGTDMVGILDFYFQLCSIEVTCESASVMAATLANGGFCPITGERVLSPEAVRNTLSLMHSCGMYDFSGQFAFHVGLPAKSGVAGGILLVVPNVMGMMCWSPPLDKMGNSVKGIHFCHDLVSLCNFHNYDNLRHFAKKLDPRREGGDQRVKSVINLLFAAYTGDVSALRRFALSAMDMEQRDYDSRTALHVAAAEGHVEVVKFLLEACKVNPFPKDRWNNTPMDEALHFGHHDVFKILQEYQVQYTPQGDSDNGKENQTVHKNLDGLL
UniProt Q9BVP2, sequence (Q9BVP2 whole entry, looked up): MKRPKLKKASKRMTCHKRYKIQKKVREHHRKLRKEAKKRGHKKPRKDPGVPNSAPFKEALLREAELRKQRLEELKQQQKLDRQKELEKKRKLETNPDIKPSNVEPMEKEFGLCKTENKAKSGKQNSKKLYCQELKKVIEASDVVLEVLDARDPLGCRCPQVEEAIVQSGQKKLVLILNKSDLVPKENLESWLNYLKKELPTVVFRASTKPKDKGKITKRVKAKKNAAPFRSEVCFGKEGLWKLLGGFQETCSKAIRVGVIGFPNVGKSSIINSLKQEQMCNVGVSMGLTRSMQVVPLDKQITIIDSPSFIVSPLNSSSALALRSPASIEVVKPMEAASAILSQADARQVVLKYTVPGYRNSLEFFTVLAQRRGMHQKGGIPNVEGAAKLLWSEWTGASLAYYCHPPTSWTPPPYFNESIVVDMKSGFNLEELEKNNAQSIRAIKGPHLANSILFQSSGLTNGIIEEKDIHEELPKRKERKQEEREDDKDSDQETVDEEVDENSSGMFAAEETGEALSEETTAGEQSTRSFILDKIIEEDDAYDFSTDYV
UniProt P29084, sequence (P29084 whole entry, looked up): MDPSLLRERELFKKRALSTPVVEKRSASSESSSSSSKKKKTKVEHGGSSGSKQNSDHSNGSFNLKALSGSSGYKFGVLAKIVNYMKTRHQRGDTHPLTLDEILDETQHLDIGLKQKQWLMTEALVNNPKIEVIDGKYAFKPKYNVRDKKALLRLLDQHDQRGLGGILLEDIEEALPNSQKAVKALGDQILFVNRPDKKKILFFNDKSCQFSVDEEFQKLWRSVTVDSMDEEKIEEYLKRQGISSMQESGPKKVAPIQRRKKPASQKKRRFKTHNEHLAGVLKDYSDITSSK
UniProt O95363, sequence (O95363 whole entry, looked up): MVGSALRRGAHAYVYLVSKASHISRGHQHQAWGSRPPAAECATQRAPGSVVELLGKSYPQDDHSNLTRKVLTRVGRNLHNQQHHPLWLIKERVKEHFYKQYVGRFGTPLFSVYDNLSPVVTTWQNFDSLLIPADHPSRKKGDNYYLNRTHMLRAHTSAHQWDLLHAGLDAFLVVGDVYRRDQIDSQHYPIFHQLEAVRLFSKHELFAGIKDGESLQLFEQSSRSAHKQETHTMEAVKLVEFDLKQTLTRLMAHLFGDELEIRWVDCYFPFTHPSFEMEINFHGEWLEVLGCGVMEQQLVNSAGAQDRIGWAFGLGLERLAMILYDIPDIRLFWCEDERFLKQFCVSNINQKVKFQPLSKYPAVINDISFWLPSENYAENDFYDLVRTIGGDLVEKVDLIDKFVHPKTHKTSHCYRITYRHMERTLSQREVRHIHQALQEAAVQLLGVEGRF

Target	log2 fold change
GGT7 (UniProt Q9UJ14)	-0.019 (inactive)
HADHB (UniProt P55084)	0.006 (inactive)
GTF2H3 (UniProt Q13889)	0.087 (inactive)
GNL3 (UniProt Q9BVP2)	-0.12 (inactive)
GLUL (UniProt P15104)	-0.019 (inactive)
IFT74 (UniProt Q96LB3)	0.021 (inactive)
IDI1 isoform 2 (UniProt Q13907)	0.066 (inactive)
FIBP (UniProt O43427)	0.455 (inactive)
FUBP3 (UniProt Q96I24)	0.022 (inactive)
HEXA (UniProt P06865)	0 (inactive)
GTF2A2 (UniProt P52657)	0.014 (inactive)
GPNMB (UniProt Q14956)	0 (inactive)
GTF2E2 (UniProt P29084)	-0.011 (inactive)
HBA1 (UniProt P69905)	0.042 (inactive)
FUCA1 (UniProt P04066)	-0.018 (inactive)
HBZ (UniProt P02008)	0.009 (inactive)
GLS (UniProt O94925)	0.022 (inactive)
IDH3A (UniProt P50213)	-0.024 (inactive)
GLRX3 (UniProt O76003)	0.001 (inactive)
FERMT3 (UniProt Q86UX7)	-0.005 (inactive)

Target	log2 fold change
FARS2 (UniProt O95363)	0.011 (inactive)
HRC (UniProt P23327)	0.032 (inactive)
GPKOW (UniProt Q92917)	-0.025 (inactive)
GTF3C4 (UniProt Q9UKN8)	-0.052 (inactive)
GBF1 (UniProt Q92538)	-0.005 (inactive)
GYS1 (UniProt P13807)	0.782 (active)
FBXO9 (UniProt Q9UK97)	-0.065 (inactive)
FKBP3 (UniProt Q00688)	-0.028 (inactive)
IFRD2 isoform 2 (UniProt Q12894)	0.29 (inactive)
FCHO1 (UniProt O14526)	-0.059 (inactive)
HTATIP2 isoform 3 (UniProt Q9BUP3)	0.003 (inactive)
FIZ1 (UniProt Q96SL8)	0.042 (inactive)
FBXO7 (UniProt Q9Y3I1)	-0.009 (inactive)
GNAI3 (UniProt P08754)	0.038 (inactive)
HADHA (UniProt P40939)	0.01 (inactive)
FDXR isoform 7 (UniProt P22570)	-0.032 (inactive)
HNRNPH1 (UniProt P31943)	0.108 (inactive)
HNRNPH2 (UniProt P55795)	0.009 (inactive)
HLTF (UniProt Q14527)	0.045 (inactive)
FBL (UniProt P22087)	0.119 (inactive)
